Laboratory results reported in PubChem BioAssay (NCI).
This is part of a sample that, as a whole, favours compounds with a hit. Of some 83,000 tested, about 20% had one in any assay.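 Each cell line was grown in a 96-well plate and treated with one concentration of compound for 48 hours. Values below 10 were considered active.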 Values without a mark were called inactive. The source made the active and inactive calls.

Columns and labels:
Experiment in all cases: NCI-60 one-dose screen, 48 h (100 = growth as untreated, 0 = no growth, -100 = all killed)
Conditions in all cases: 10 µM unless noted
HT29 colon = test system: HT29 colon
SNB-75 CNS = test system: SNB-75 CNS
SNB-19 CNS = test system: SNB-19 CNS
U251 CNS = test system: U251 CNS
PC-3 prostate = test system: PC-3 prostate
UACC-62 melanoma = test system: UACC-62 melanoma
LOX IMVI melanoma = test system: LOX IMVI melanoma
SK-MEL-28 melanoma = test system: SK-MEL-28 melanoma
SK-MEL-2 melanoma = test system: SK-MEL-2 melanoma
EKVX NSCLC = test system: EKVX NSCLC
SN12C renal = test system: SN12C renal
UO-31 renal = test system: UO-31 renal
TK-10 renal = test system: TK-10 renal
ACHN renal = test system: ACHN renal
CAKI-1 renal = test system: CAKI-1 renal
A498 renal = test system: A498 renal
CCRF-CEM leukemia = test system: CCRF-CEM leukemia
MOLT-4 leukemia = test system: MOLT-4 leukemia
SR leukemia = test system: SR leukemia
SK-MEL-5 melanoma = test system: SK-MEL-5 melanoma

Row | Structure (SMILES) | growth (HT29 colon) | growth (SNB-75 CNS) | growth (SNB-19 CNS) | growth (U251 CNS) | growth (PC-3 prostate) | growth (UACC-62 melanoma) | growth (LOX IMVI melanoma) | growth (SK-MEL-28 melanoma) | growth (SK-MEL-2 melanoma) | growth (EKVX NSCLC) | growth (SN12C renal) | growth (UO-31 renal) | growth (TK-10 renal) | growth (ACHN renal) | growth (CAKI-1 renal) | growth (A498 renal) | growth (CCRF-CEM leukemia) | growth (MOLT-4 leukemia) | growth (SR leukemia) | growth (SK-MEL-5 melanoma)
1 | Cc1scc2c1N(C(=O)CN1CCN(C)CC1)c1ccccc1NC2=O | 104% | 110% | 111% | 99.6% | 98% | 109% | 99.7% | 110% | 113% | 107% | 101% | 85.9% | 105% | 102% | 99.5% | 122% | 108% | 96.5% |  | 
2 | CCCCCCCC/C=C\CCCCCCCCOc1ccccc1CC(=O)NCC[N+]1(C)CCCC1 | 18% | 79% | 60.4% | 47.6% | 17.5% | 67.1% | 72% | 96.7% | 106% | 93% | 49.5% | 99.2% | 70.5% | 107% | 97.4% | 93.2% | 39.3% | 65% | 28% | 
3 | Nc1c2ccccc2nc2ccccc12 (tested in a mixture with another compound) | 0.0152% (active) | 31.9% | 29.4% | 13.7% | 17% | 5.82% (active) | 4.92% (active) | 36.2% | -5.63% (active) | 22.6% | 20.1% | 14.9% | 15.5% | 8.26% (active) | 20.2% | 0.179% (active) | 26.2% | 15.4% |  | 
4 | CCCCCCCCSc1ncnc2c1ncn2CO | 91% | 75.1% | 94.7% | 74.7% | 75.6% | 92.8% | 80.1% | 101% | 95.8% |  | 76.4% | 86.6% | 89.9% | 81% | 72.6% | 106% |  | 85.8% | 115% | 
5 | C/C(=C\CCc1ccsc1)CC/C=C(\C)CCCN1CCN(CCO)CC1 | -34.4% (active) | 42.7% | 64% | 6.55% (active) | 55.3% | -73.9% (active) |  | 58.1% |  |  | 55.2% | 62.1% | 40% | 50.6% | 77.6% | 39.2% | 24.1% | 2.14% (active) | -29.1% (active) | 
6 | O=C(Nc1cccc2ccccc12)c1cc2c(cc1Br)OCO2 | 101% | 57.4% | 86.7% | 103% |  | 85.5% | 91% | 119% | 130% | 92.9% | 107% | 99.2% | 172% | 94.2% | 101% | 126% | 94.7% | 91.5% | 71.5% | 99.2%
7 | COc1cc2c(cc1OC)C1CCN3C(=O)CCC3N1CC2 (centres undefined) | 109% | 105% | 111% | 112% | 107% | 97% |  | 110% | 119% | 114% | 109% | 99.7% | 104% | 102% | 115% | 104% | 102% | 97.3% | 95.8% | 
8 | CN(C)c1ccc2[nH]c3c(C(N)=O)cc(=O)c(=O)c=3oc2c1 | 127% | 52.7% | 74.4% | 35.4% | 59.3% | 62.6% | 8.85% (active) |  | 85.4% | 100% | 54.5% | 56.3% | 111% | 29.7% | 83.2% | 87.7% | 11.9% | 9.08% (active) | 31% | 
9 | Cn1[nH]cc(/C=N/C(N)=O)c1=O | 115% | 106% | 106% | 103% | 108% | 105% | 96.1% | 115% |  | 123% | 108% | 106% | 109% |  | 109% | 104% | 94.8% | 105% | 103% | 
10 | O=C1c2ccccc2C(=O)c2c1cccc2-n1nnc2ccccc21 | 106% | 90.8% | 104% | 99.8% |  | 103% | 100% | 118% | 79.3% | 112% | 106% | 76% | 121% | 103% | 105% | 88.4% | 80.9% | 96% | 104% | 112%
11 | CN1CCN(CC(=O)Nc2nc3c(s2)Nc2cc(Cl)c(Cl)cc2NC3=O)CC1 | 99.1% | 96.3% | 104% | 95% | 97.7% | 109% |  | 111% |  |  | 109% | 85.4% | 95.8% | 105% | 102% | 106% | 99.8% | 90.8% | 98.8% | 
12 | CCOC(=O)c1c2c(c(C)n1Cc1ccc(OC)cc1)-c1nc(N)ncc1CC2 | 110% | 103% | 111% | 106% |  | 87.3% | 104% | 112% | 119% | 98.8% | 95.3% | 90% | 130% | 106% | 101% | 111% | 126% | 93.6% |  | 110%
13 | CN(C)c1ccc(/C=C\c2ccnc3ccccc23)cc1 | 51.7% | 40.9% | 79.9% | 73.9% |  | 72.8% | 72.7% | 88.7% | 18.7% | 34.5% | 76.1% | 34.6% | 55.9% | 70.6% | 77.2% | 63.9% | 29.5% | 66.7% | -32.4% (active) | 65.2%
14 | C/C(=C\CCc1ccsc1)CC/C=C(\C)CCCN1CCC(CO)CC1 | -42.6% (active) | 41.1% | 52.6% | -3.53% (active) | 41.2% | -83.4% (active) |  | 9.39% (active) |  |  | 51.5% | 23.4% | 22.6% | 44% | 45.3% | 25.5% | 2.24% (active) | -22.2% (active) | -44.8% (active) | 
15 | O=C1CC(C(F)(F)F)=NN1C(=O)c1nn(-c2ccc(Cl)cc2)cc1O | 110% | 74.6% | 87.7% | 64.9% |  | 96.4% | 62.6% | 115% | 96.9% | 79.5% | 80.3% | 67.3% | 122% | 79.3% | 52.8% | 77.8% | 53.1% | 80.4% | -0.46% (active) | 88.4%
16 | COc1cc2c(cc1OCCCOc1ccc(-c3cc4ccccc4c4ccccc34)cc1)N=C[C@@H]1CCCN1C2=O | -46.6% (active) | -78% (active) | -46.8% (active) | -79.3% (active) |  | -83.6% (active) | -62.1% (active) | -62.2% (active) | -78.8% (active) | -74.1% (active) | -73.5% (active) | -59.3% (active) | -75.6% (active) | -85.3% (active) | -19.6% (active) | -82.8% (active) | 6.61% (active) | 17.4% | 102% | -80.2% (active)
17 | O=C(CCc1nnc2sc(-c3ccc(Cl)cc3Cl)nn12)c1nc2ccccc2[nH]1 | -12.9% (active) | -45.8% (active) | 7.75% (active) | -83.1% (active) |  | -85.1% (active) | -58% (active) | -60.1% (active) | -68.9% (active) | -29.7% (active) | -36.7% (active) | -72.6% (active) | -83.2% (active) | -89.7% (active) | -54.2% (active) | -74.9% (active) | 10.9% | 1.48% (active) |  | -70.2% (active)
